# From PubChem BioAssay (EPA / NIEHS)
# Records with an inconclusive call do not appear. Active and inactive are the calls of the source. The calls were made as follows, unless noted: active = hit-call score of the fitted dose curve at least 0.9, where 1 is the maximum; inactive = score below 0.9.
# Assays:
# [1] = target: Estrogen receptor (Homo sapiens) (UniProt P03372); assay: CCTE_Deisenroth_AIME_96WELL_LUC_Active: CCTE's 96-well Estrogen Receptor Transactivation Assay with AIME metabolic competence (ERTA luciferase; metabolism positive), Deisenroth Lab (AID 2284023; active = hit-call score of the fitted dose curve at least 0.9, where 1 is the maximum)
# Sequence of Estrogen receptor (Homo sapiens) (P03372 whole entry, looked up): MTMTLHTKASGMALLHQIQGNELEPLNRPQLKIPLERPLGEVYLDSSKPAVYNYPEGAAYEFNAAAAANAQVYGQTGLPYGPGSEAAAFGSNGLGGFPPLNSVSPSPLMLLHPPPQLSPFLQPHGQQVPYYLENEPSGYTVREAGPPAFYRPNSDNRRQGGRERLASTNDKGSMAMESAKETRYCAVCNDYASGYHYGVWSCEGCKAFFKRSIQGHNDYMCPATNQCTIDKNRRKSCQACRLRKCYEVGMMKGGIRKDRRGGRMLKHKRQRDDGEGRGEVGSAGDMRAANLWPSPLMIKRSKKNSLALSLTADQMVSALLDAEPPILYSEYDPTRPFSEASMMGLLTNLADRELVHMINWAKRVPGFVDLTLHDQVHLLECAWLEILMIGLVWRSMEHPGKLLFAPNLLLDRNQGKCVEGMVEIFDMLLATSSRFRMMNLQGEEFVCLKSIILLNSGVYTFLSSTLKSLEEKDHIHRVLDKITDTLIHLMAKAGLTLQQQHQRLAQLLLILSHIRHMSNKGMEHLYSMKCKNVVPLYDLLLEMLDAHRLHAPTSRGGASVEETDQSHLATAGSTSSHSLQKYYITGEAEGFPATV
# In short: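 Chemicals pre-incubated 2 h with alginate-immobilized phenobarbital/beta-naphthoflavone-induced male Sprague Dawley rat liver S9, then medium transferred to VM7Luc4E2 cells for 24 h luciferase read-out. 10-point series 0.002 - 200 uM; fitted relative to 17beta-estradiol.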
# [2] = target: Estrogen receptor (Homo sapiens) (UniProt P03372); assay: CCTE_Deisenroth_AIME_96WELL_LUC_Inactive: CCTE's 96-well Estrogen Receptor Transactivation Assay without AIME metabolic competence (ERTA luciferase; metabolism negative), Deisenroth Lab (AID 2284025; active = hit-call score of the fitted dose curve at least 0.9, where 1 is the maximum)
# In short: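 VM7Luc4E2 breast cells, luciferase read 24 h after dosing with medium pre-incubated 2 h on alginate-water lids (metabolism negative). 10-point series 0.002–200 uM, single technical replicate, n≥4; fit relative to 17beta-estradiol.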
# [3] = CCTE_Deisenroth_AIME_96WELL_CTox_Active: Cytotoxicity Assessment (CTOX) in CCTE's 96-well Estrogen Receptor Transactivation Assay with AIME metabolic competence (metabolism positive), Deisenroth Lab (AID 2284028; active = hit-call score of the fitted dose curve at least 0.9, where 1 is the maximum)
# In short: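 Chemicals (0.002–200 uM) were first incubated 2 h with alginate-immobilized phenobarbital/beta-naphthoflavone-induced male rat liver S9; conditioned medium then went onto VM7Luc4E2 cells for 24 h, with viability read by protease-substrate fluorescence, fitted bidirectionally.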
# [4] = CCTE_Shafer_MEA_acute_per_network_burst_spike_number_mean: CCTE's Neural Acute Assay for Average Number of Spikes in a Network Burst, Shafer Lab (AID 2284019)
# In short: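 Primary rat cortical neurons on 16-electrode MEA wells, DIV 13 or 15, 37 C; 40-min baseline then 40-min recording with compound (0.03-40 uM). Spikes per network burst (total spikes/number of bursts) expressed as percent change from baseline, DMSO reference.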
# [5] = CCTE_Shafer_MEA_acute_per_network_burst_spike_number_std: CCTE's Neural Acute Assay for Standard Deviation of Number of Spikes in a Network Burst, Shafer Lab (AID 2284020);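 also: fitted for decrease in spike-number SD versus DMSO so actives lower it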
# Description: CCTE_Shafer_MEA_acute assay is conducted using Axion Biosystems 48 well microelectrode array (MEA) plates and Maestro recording system. Each well of the MEA plate contains a grid of 16 microelectrodes embedded in the culture surface. Electrically active cells, such as neurons, can be cultured over the electrodes, and electrical activity in these cells can be recorded extracellularly. The spontaneous firing of neurons is captured from each electrode on a microsecond timescale providing both temporally and spatially precise data. […] The CCTE_Shafer_MEA_acute assay uses primary cultures of rat cortical neurons. […] The recordings before and after chemical treatment are used to calculate a percent change in the standard deviation of the number of spikes in network bursts in each well.Data from the assay component CCTE_Shafer_MEA_acute_burst_spike_number_std was analyzed into 1 assay endpoint. This assay endpoint, CCTE_Shafer_MEA_acute_burst_spike_number_std, was analyzed in the negative analysis fitting direction relative to DMSO as the negative control and baseline of activity. […]
# Spontaneous activity in the cortical cultures was recorded using an Axion Biosystems Maestro 768 channel amplifier and Axion Integrated Studios (AxIS) v1.8 (or later) software. […] Any electrodes with rms noise levels greater than 5 uV were grounded (e.g., no data were recorded). […]
# [6] = CCTE_Shafer_MEA_acute_per_network_burst_electrodes_number_mean: CCTE's Neural Acute Assay for Mean Number of Electrodes in a Network Burst, Shafer Lab (AID 2284021);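 also: curves fitted for decreases only so hits reduce electrodes per burst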
# In short: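 Percent change from baseline in average electrode count per network burst, rat cortical cultures on 48-well MEAs; 40-min recordings each side of exposure, DIV 13 or 15; threshold 8x rms noise; DMSO as negative control.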
# [7] = CCTE_Shafer_MEA_acute_network_burst_percentage: CCTE's Neural Acute Assay for Percentage of Network Bursts, Shafer Lab (AID 2284022);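 also: curves fitted for loss so actives lower network burst percentage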
# In short: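 On DIV 13 or 15, at least three wells of rat cortical neurons per compound are dosed at 0.03-40 uM. Spontaneous firing is detected at 8x rms noise for 40 min before and after dosing at 37 C. The percent change in network-burst spike share is reported.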
# [8] = CCTE_Shafer_MEA_acute_cross_correlation_area: CCTE's Neural Acute Assay for Area of Cross Correlation, Shafer Lab (AID 2284024);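 also: area under pooled inter-electrode spike cross-correlation near zero lag as percent change from own baseline; curves fitted for loss of cross-correlation area so actives lower synchrony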
# In short: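 Extracellular recordings from cultured rat cortical neurons measure network synchrony as cross-correlation area; each well's post-compound value (0.03-40 uM, 40 min) is compared with its own 40 min baseline to give percent change.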
# [9] = CCTE_Shafer_MEA_acute_cross_correlation_HWHM: CCTE's Neural Acute Assay for Cross Correlation at Half Width at Half Maximum, Shafer Lab (AID 2284026);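 also: percent change per well from pre-dose baseline in spike cross-correlogram half width; hits are a decrease in cross-correlogram half width relative to DMSO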
# In short: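 Percent change in cross-correlogram half width at half maximum, narrower meaning more synchrony, was derived per well from paired 40-min recordings before and during exposure to 0.03-40 uM compound in rat cortical cultures at 37 C.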
# [10] = CCTE_Shafer_MEA_acute_synchrony_index: CCTE's Neural Acute Assay for Synchrony, Shafer Lab (AID 2284027);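 also: network synchrony index of spontaneous spiking in primary rat cortical neurons on MEAs; fitted for loss of signal so actives lower synchrony relative to DMSO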
# In short: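 Primary rat cortical neurons on 48-well MEAs, dosed at 0.03–40 uM on DIV 13 or 15. Spikes are recorded for 40 min at 37C before and after exposure, and synchrony index (0–1) is expressed as percent change from baseline per well.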
smiles,measurement,setting,value
CCCCC(CC)COC(=O)c1ccc(N(C)C)cc1 (stereo not drawn),outcome,[1],inactive
same,AC50,[2],16.2 µM (active)
same,outcome,[3],inactive
Cc1ccc(O)c(-n2nc3ccccc3n2)c1,AC50,[1],21.7 µM (active)
same,AC50,[2],10.2 µM (active)
same,outcome,[3],inactive
CCN=C1C=CC(=C(c2ccc(N(CC)CC)cc2)c2ccc(N(CC)CC)cc2)c2ccccc21,outcome,[4],inactive
same,AC50,[5],0.718 µM (active)
same,AC50,[6],0.498 µM (active)
same,AC50,[7],0.762 µM (active)
same,AC50,[8],0.302 µM (active)
same,AC50,[9],0.883 µM (active)
same,AC50,[10],0.541 µM (active)
